Bioassay records: PubChem, NMMLSC
RGS4-Gao reg: modulators of RGS4 binding to Galphao, primary screen, biochemical, multiplexed bead flow cytometry | binding response (% of control), % at 10 µM | 0.33% of 220,000 active | actives lie on both sides | AID 1415, 2008 | Guanine nucleotide-binding protein G(o) subunit alpha (Homo sapiens), P09471; in the data active = binding response below about 49% or above about 150%; inactive = in between;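 also: fluorescent Galphao activated with aluminum fluoride binding bead-coupled RGS4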
Target sequence (P09471 whole entry, looked up): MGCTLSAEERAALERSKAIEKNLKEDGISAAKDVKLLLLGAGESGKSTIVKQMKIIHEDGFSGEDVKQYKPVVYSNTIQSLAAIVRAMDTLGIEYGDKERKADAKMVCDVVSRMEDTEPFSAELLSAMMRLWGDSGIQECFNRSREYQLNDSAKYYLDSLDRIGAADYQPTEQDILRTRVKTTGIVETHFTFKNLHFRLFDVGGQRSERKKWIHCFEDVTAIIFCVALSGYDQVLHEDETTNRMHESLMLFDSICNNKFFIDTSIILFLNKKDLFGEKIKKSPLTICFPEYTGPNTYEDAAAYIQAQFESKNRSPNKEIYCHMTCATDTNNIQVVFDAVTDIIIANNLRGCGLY
RGS16-Gao HTS: modulators of RGS16 binding to Galphao, primary screen, biochemical, human proteins, multiplexed bead flow cytometry; bead-based flow cytometry RGS16-Galphao binding, fluorescence; actives lie on both sides; binding response (% of control), % at 10 µM; AID 1441, 2008; 0.38% of 220,000 active; Regulator of G-protein signaling 16 (Homo sapiens) + Guanine nucleotide-binding protein …;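 also: Galphao activated by GDP with aluminum fluoride before binding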
Target sequence (O15492 whole entry, looked up): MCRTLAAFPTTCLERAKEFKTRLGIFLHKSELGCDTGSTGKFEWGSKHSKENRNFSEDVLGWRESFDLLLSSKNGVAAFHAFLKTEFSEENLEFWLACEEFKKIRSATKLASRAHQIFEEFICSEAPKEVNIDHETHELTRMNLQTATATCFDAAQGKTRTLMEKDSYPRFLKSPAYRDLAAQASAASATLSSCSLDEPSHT
Target sequence (P09471 whole entry, looked up): as the sequence (P09471 whole entry, looked up) above
RGS8-Gao reg: RGS8-Galphao binding modulators, primary screen, biochemical, multiplexed bead flow cytometry; actives lie on both sides; response (percent of control binding), % at 10 µM; 0.34% of 220,000 active; AID 1423, 2008; in the data active = response below about 60% or above about 140%; inactive = in between;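 also: Galphao activated as the GDP aluminium fluoride complex binding bead-coupled RGS8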
Avidin bead fluor: green autofluorescence of compounds with avidin beads – biophysical, 488/530 nm, flow cytometry, artefact control, profiling panel; compound fluorescence 488/530 nm; hits give high values; 0.38% of 220,000 active; AID 1775, 2009; fluorescence (KMESF) at 10 µM; in the data active = fluorescence above about 47
RGS7-Gao reg: RGS7-Galphao binding modulators, primary screen, biochemical, multiplexed bead flow cytometry; Guanine nucleotide-binding protein G(o) subunit alpha (Homo sapiens), P09471; 0.35% of 220,000 active; binding response (% of control), % at 10 µM; actives lie on both sides; AID 1439, 2008; in the data active = binding response below about 49% or above about 150%; inconclusive = no clear call, values can overlap the other calls; inactive = in between;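 also: fluorescent Galphao held in activated GDP-AlF4 state binding bead-coupled RGS7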
GSH fluor: compound fluorescence on glutathione beads, profiling panel, artefact control, biophysical, 488/530 nm, flow cytometry. 0.25% of 190,000 active. GSH beads flow cytometry, compound fluorescence 488/530 nm; hits give high values. fluorescence (KMESF) at 10 µM; in the data active = fluorescence above about 89;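 also: glutathione beads carrying GST-tagged Bcl family fusion proteins plus one bare bead set; values are compound well signal with DMSO vehicle wells as background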
RGS-Gao: modulators of RGS–Galpha-o binding, primary screen, biochemical, multiplexed beads, flow cytometry, RGS4/7/8/16/19; shares compounds with RGS16-Gao HTS; multiplexed bead flow cytometry; RGS4–Galpha-o binding response, % at 10 µM; 99% of 1,600 active; AID 1504, 2009;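 also: fluorescently labeled Galpha-o bound to GDP with aluminium fluoride binding biotinylated RGS beads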
Avidin counter: disruption of biotin probe capture by avidin, counter-screen for RGS protein interaction modulators, biochemical, flow cytometry, bead-based | streptavidin beads, fluorescein-biotin binding | AID 1783, 2009 | inhibition, % at 10 µM | shares compounds with RGS16-Gao HTS | 1,700 tested, under 10 active;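 active = inhibition above 50%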;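 also: median green fluorescence of gated singlet beads compared with DMSO control wells; 0% = DMSO wells and 100% = complete loss of bead fluorescence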
RGS8-Gao single: RGS8-Galphao binding modulators, confirmation, biochemical, multiplexed bead flow cytometry, single concentration | shares compounds with RGS16-Gao HTS | binding response (% of control), % at 10 µM | bead-based flow cytometry RGS8-Galphao binding, fluorescence; actives lie on both sides | AID 1836, 2009 | 3% of 1,700 active; in the data active = binding response below about 72% or above about 130%; inactive = in between;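 also: Galphao activated as GDP AlF4 complex before binding bead RGS8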
RGS7-Gao single: RGS7-Galphao binding modulators, confirmation, biochemical, multiplexed bead flow cytometry, single concentration | shares compounds with RGS16-Gao HTS | bead-based flow cytometry RGS7-Galphao binding; actives lie on both sides | response (percent of control binding), % at 10 µM | 7.8% of 1,700 active | AID 1837, 2009; in the data active = response below about 75% or above about 130%; inactive = in between;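 also: fluorescent Galphao activated with GDP and aluminum fluoride binding bead-coupled RGS7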
RGS16-Gao single: modulators of RGS16-Galphao protein binding, confirmation, biochemical, single concentration, multiplexed bead flow cytometry | shares compounds with RGS16-Gao HTS | bead-based flow cytometry; actives lie on both sides | response (% of control binding), % at 10 µM | 4% of 1,700 active | AID 1838, 2009; in the data active = response below about 74% or above about 130%; inactive = in between;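 also: Galphao activated as the GDP aluminium fluoride complex binding bead-coupled RGS16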
RGS4-Gao single: modulators of RGS4-Galphao protein binding, confirmation, biochemical, single concentration, multiplexed bead flow cytometry; AID 1840, 2009; shares compounds with RGS16-Gao HTS; 4% of 1,700 active; binding response (% of control), % at 10 µM; actives lie on both sides; in the data active = binding response below about 74% or above about 130%; inactive = in between
RGS19-Gao conf: regulators of RGS19-Galphao binding, confirmation, biochemical, single point, multiplexed bead flow cytometry; response (percent of control binding), % at 10 µM; shares compounds with RGS16-Gao HTS; bead-based flow cytometry RGS19-Galphao binding; actives lie on both sides; AID 1841, 2009; 5% of 1,700 active; in the data active = response below about 50% or above about 160%; inactive = in between;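 also: 100% = no compound control and 0% = blank background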
* = called active by the depositor; i = inactive; ? = inconclusive; nt = no result shown; [ ] = another dose, or the depositor's remark. The list is not random: actives were taken first. Their share in the collection is about 1.2%. Unless noted, no rule for the calls is given here.

SMILES	RGS4-Gao reg	RGS16-Gao HTS	RGS8-Gao reg	Avidin bead fluor	RGS7-Gao reg	GSH fluor	RGS-Gao	Avidin counter	RGS8-Gao single	RGS7-Gao single	RGS16-Gao single	RGS4-Gao single	RGS19-Gao conf
COc1cccc(NC(=O)Nc2cc(C)ccc2OC)c1	36*	22*	34*	2	26*	15	nt	2	98	95	97	100	103
COc1ccc(Nc2ccc(S(=O)(=O)N3CCCCCC3)cc2[N+](=O)[O-])cc1	105	107	103	7	nt	9	nt	2	90	88	89	91	78
Cc1noc(C)c1C(=O)NCc1cccs1	nt	nt	nt	nt	nt	33	nt	1	102	101	104	103	106
OCCSc1nc(-c2ccccc2)nc2c1CCC2	96	15*	80	8	89	9	96*	0	100	95	100	100	109
O=C(CN1C(=O)COc2ccccc21)N(Cc1ccc2c(c1)OCO2)CC1CCCO1 (stereo not drawn)	106	105	104	5	98	25	nt	nt	nt	nt	nt	nt	nt
Cn1cc(CCNC(=O)CC2C(=O)NCCN2CC(c2ccccc2)c2ccccc2)cn1 (stereo not drawn)	97	96	98	8	?	nt	nt	nt	nt	nt	nt	nt	nt
COc1ccc2c(c1OC)C(=O)N1N=C(c3ccc(F)cc3)CC21 (stereo not drawn)	97	98	101	10	99	17	nt	nt	nt	nt	nt	nt	nt
CC(Nc1cccc(F)c1)C(=O)Nc1ccc(S(N)(=O)=O)cc1 (stereo not drawn)	101	103	102	8	?	27	nt	nt	nt	nt	nt	nt	nt
O=C(CNC(=O)c1cccs1)N/N=C/c1c[nH]c2ccccc12	2.8*	-4.2*	6.0*	-1	2.4*	8	nt	0	105	100	109	103	94
CC(C)CCN1CC(C(=O)NCCC2=CCCCC2)CC1=O (stereo not drawn)	101	103	104	6	99	14	nt	nt	nt	nt	nt	nt	nt
Cc1ccc(S(=O)(=O)NCCc2nnc3ccc(SCC(=O)Nc4nc5ccccc5s4)nn23)cc1	105	177*[activator]	114	3	109	8	105*	0	95	91	93	92	82
CCCc1nc(SCC(=O)c2ccc(OC)cc2)c2ccccc2n1	nt	nt	nt	nt	nt	20	nt	2	102	105	104	103	106
COc1ccccc1NC(=O)CN1CCN(CC(=O)Nc2ccc(Cl)c(C(F)(F)F)c2)CC1	105	103	106	9	103	6	nt	nt	nt	nt	nt	nt	nt
COc1ccc(CNC(=O)C2CCC(CNc3c(N4CCCCC4)c(=O)c3=O)CC2)cc1 (stereo not drawn)	20*	14*	24*	0	?	nt	nt	1	107	111	106	108	100
COCC(=O)NC1(c2nnnn2CCOC(=O)Nc2ccc(Cl)cc2)CCCCC1	116	98	101	68*	255*[activator]	23	116*	0	108	115	109	110	106
CNC(=S)N1N=C(c2ccc(Br)cc2)CC1c1ccc(N(C)C)cc1 (stereo not drawn)	104	104	102	9	?	16	nt	nt	nt	nt	nt	nt	nt
Cc1cc(C)cc(C(=O)OCC(=O)NCc2cccs2)c1	110	176*[activator]	125	5	107	10	110*	-1	96	93	95	96	97
COc1ccc(S(=O)(=O)N2CCN(C(=O)COc3ccc4c(C)cc(=O)oc4c3)CC2)cc1	105	100	103	10	101	11	nt	nt	nt	nt	nt	nt	nt
CCN1/C(=C\C=C(C(C)=O)C(C)=O)Sc2ccccc21	95	94	100	6	98	14	nt	nt	nt	nt	nt	nt	nt
Cn1c(=O)c2c(nc(OCC3COC(C)(C)O3)n2Cc2ccccc2F)n(C)c1=O (stereo not drawn)	165*[activator]	161	145*[activator]	12	164*[activator]	31	nt	0	102	97	99	95	91
Cc1cc(C)c(Nc2cc(S(=O)(=O)O)c(N)c3c2C(=O)c2ccccc2C3=O)c(C)c1	97	97	98	11	93	12	nt	nt	nt	nt	nt	nt	nt
Cc1cc[n+]2n1CC(O)C2 (stereo not drawn)	nt	nt	nt	nt	nt	nt	nt	2	103	97	101	103	85
Cc1cc(C)c(C#N)c(N)n1	nt	nt	nt	nt	nt	11	nt	0	101	99	99	102	94
CC1=C(C(=O)NCc2ccccc2)C(c2cccs2)n2ncnc2N1 (stereo not drawn)	69	-63*	79	3	81	4	69*	1	98	100	101	100	102
Cc1ccc(NC(=O)NC(=O)N(C(C)C)S(C)(=O)=O)nc1	100	239*[activator]	119	16	98	8	100*	nt	nt	nt	nt	nt	nt
O=[N+]([O-])c1ccc2c(c1)N([O-])C1(CCCCC1)[N+]2=O	91	32	35*	4	?	nt	91*	nt	nt	nt	nt	nt	nt
CCNC(=O)c1ccccc1NC(=O)c1cccc(S(=O)(=O)N2CCOCC2)c1	-14*	-4.5*	6.6*	-3	-3.6*	22	nt	0	102	104	103	101	101
